The nature of assay [1]: NCI Yeast Anticancer Drug Screen. Data for the rad50 strain (AID 155).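 Note: 0% = growth of vehicle-only cultures of the same strain.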 The following applies: S. cerevisiae rad50 strain growth inhibition, hits give high values. An outline of the steps: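 Yeast carrying a defined DNA repair defect were exposed to test compounds, and growth was compared with vehicle-treated controls to give percent inhibition.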
Assay [2] in a line: NCI Yeast Anticancer Drug Screen. Data for the mec2-1 strain (AID 157). The following applies: S. cerevisiae mec2-1 strain, hits give high values. A digest of the protocol:
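Mutant yeast (mec2-1) grown with compound; growth inhibition relative to vehicle control reported.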

Assay [3] in a line: NCI Yeast Anticancer Drug Screen. Data for the sgs1 mgt1 strain (AID 161).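 Note: 0% = growth of cultures given vehicle only.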 The following applies: S. cerevisiae sgs1 mgt1 strain, hits give high values. A digest of the protocol: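 Percent growth inhibition was derived by comparing compound-exposed mutant yeast with vehicle-exposed cultures. The strain carries alterations in DNA damage repair.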
The nature of assay [4]: NCI Yeast Anticancer Drug Screen. Data for the cln2 rad14 strain (AID 165).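 Note: 0% = growth equal to vehicle treated cultures.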 Conditions: S. cerevisiae cln2 rad14 strain, hits give high values. An outline of the steps: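 Readout is yeast growth inhibition versus vehicle-treated controls, using a strain with cln2 and rad14 alterations exposed to compound.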
Assay [5] in a line: NCI Yeast Anticancer Drug Screen. Data for the bub3 strain (AID 167). The following applies: S. cerevisiae bub3 mutant strain, hits give high values. A digest of the protocol: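 Compounds were applied to a genetically altered yeast strain carrying a cell-cycle control defect. Growth inhibition was scored against vehicle-treated controls.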
Assay [6] can be described thus: NCI Yeast Anticancer Drug Screen. Data for the mlh1 rad18 strain (AID 175). The following applies: S. cerevisiae mlh1 rad18 strain growth inhibition, hits give high values. A digest of the protocol:
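Genetically defined yeast (DNA repair-deficient) exposed to compounds; growth inhibition determined relative to vehicle.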

The mark [7] stands for this setting: at 5.0 µM (retest, dose inferred, filed as 0.5).
Where [8] appears, read: at 50.0 µM (retest, dose inferred, filed as 5.0).

Structures are written as SMILES. This is part of a sample that, as a whole, favours compounds with a hit. Of some 79,000 tested, about 15% had one in any assay. A number with no mark means an inactive call. Calls of active or inactive are those of the source. Cut-off read from the data, not from the text of the source: active = growth inhibition above about 70%; inactive = the rest.

As to `CC1(C)CC(=O)C(C(c2ccc3c(c2)OCO3)N2CCOCC2)C(=O)C1` (stereo not given), the growth inhibition in assay [1] (setting [7]) is -22%; in assay [1] (setting [8]), -17%; in assay [1] (at 50.0 µM), 99.2% (active); in assay [2] (setting [7]), 9%; in assay [2] (setting [8]) it was -13%; in assay [2] (at 50.0 µM), 99.5% (active). The growth inhibition is -21% in assay [3] (setting [7]); 4% in assay [3] (setting [8]); 99.3% (active) in assay [3] (at 50.0 µM); -9% in assay [4] (setting [7]); 3% in assay [4] (setting [8]); 98.2% (active) in assay [4] (at 50.0 µM). In addition, the growth inhibition in assay [5] (setting [7]) was 20%; in assay [5] (setting [8]), -11%; in assay [5] (at 50.0 µM), 98.8% (active); in assay [6] (setting [7]), -26%; in assay [6] (setting [8]), -27%; in assay [6] (at 50.0 µM), 99.1% (active).
As to `O=C(Nc1ccccc1)c1ccccc1O`, the growth inhibition is 2% in assay [1] (setting [7]); 93% (active) in assay [1] (setting [8]); 86.2% (active) in assay [1] (at 50.0 µM); -2% in assay [2] (setting [7]); 91% (active) in assay [2] (setting [8]); 79.5% (active) in assay [2] (at 50.0 µM). Also, the growth inhibition in assay [3] (setting [7]) is 2%; in assay [3] (setting [8]) it was 87% (active); in assay [3] (at 50.0 µM), 92.6% (active); in assay [4] (setting [7]), -3%; in assay [4] (setting [8]), 84% (active); in assay [4] (at 50.0 µM), 73.8% (active). For the same molecule, the growth inhibition in assay [5] (setting [7]) is -2%; in assay [5] (setting [8]) it was 92% (active); in assay [5] (at 50.0 µM), 86% (active); in assay [6] (setting [7]), -4%; in assay [6] (setting [8]) it was 98% (active); in assay [6] (at 50.0 µM) it was 97.2% (active).
With `CCCCCCCCCCCCCCCCCCOC(=O)C(N)Cc1ccccc1` (stereo not given), the growth inhibition is -1% in assay [1] (setting [7]); -9% in assay [1] (setting [8]); -7.3% in assay [1] (at 50.0 µM); -2% in assay [2] (setting [7]); -5% in assay [2] (setting [8]); 10.1% in assay [2] (at 50.0 µM). Also, the growth inhibition in assay [3] (setting [7]) is 0%; in assay [3] (setting [8]) it was -6%; in assay [3] (at 50.0 µM), 11.1%; in assay [4] (setting [7]), -6%; in assay [4] (setting [8]) it was -4%; in assay [4] (at 50.0 µM) it was -7.75%. The growth inhibition in assay [5] (setting [7]) was -2%; in assay [5] (setting [8]), -3%; in assay [5] (at 50.0 µM) it was -5.85%; in assay [6] (setting [7]), -3%; in assay [6] (setting [8]), -8%; in assay [6] (at 50.0 µM), 5.5%.
On to `CC(=O)O[C@@H]1c2c(c3c(=O)c4cccc(O)c4c(=O)c=3c2=[N+]=[N-])[C@H](OC(C)=O)[C@@H](OC(C)=O)[C@]1(C)O`, for which the growth inhibition in assay [1] (setting [7]) was 99% (active); in assay [1] (setting [8]), 99% (active); in assay [1] (at 50.0 µM), 92% (active); in assay [2] (setting [7]), 99% (active); in assay [2] (setting [8]) it was 99% (active); in assay [2] (at 50.0 µM), 93.7% (active). The growth inhibition was 99% (active) in assay [3] (setting [7]); 99% (active) in assay [3] (setting [8]); 93% (active) in assay [3] (at 50.0 µM); 99% (active) in assay [4] (setting [7]); 99% (active) in assay [4] (setting [8]); 91.3% (active) in assay [4] (at 50.0 µM). Also, the growth inhibition is 98% (active) in assay [5] (setting [7]); 99% (active) in assay [5] (setting [8]); 91.4% (active) in assay [5] (at 50.0 µM); 99% (active) in assay [6] (setting [7]); 99% (active) in assay [6] (setting [8]); 91.6% (active) in assay [6] (at 50.0 µM).
With `O=[N+]([O-])c1ccc(N2CCCC(n3cccc3)C2)c([N+](=O)[O-])c1` (stereo not given), the growth inhibition in assay [1] (setting [7]) is 7%; in assay [1] (setting [8]), 38%; in assay [1] (at 50.0 µM), 47.6%; in assay [2] (setting [7]) it was -2%; in assay [2] (setting [8]), 5%; in assay [2] (at 50.0 µM) it was 46.2%. For the same molecule, the growth inhibition in assay [3] (setting [7]) was 4%; in assay [3] (setting [8]), 27%; in assay [3] (at 50.0 µM), 61.3%; in assay [4] (setting [7]) it was 12%; in assay [4] (setting [8]), 49%; in assay [4] (at 50.0 µM), 50.2%. In addition, the growth inhibition in assay [5] (setting [7]) is -9%; in assay [5] (setting [8]) it was 50%; in assay [5] (at 50.0 µM), 67.6%; in assay [6] (setting [7]), 1%; in assay [6] (setting [8]), 55%; in assay [6] (at 50.0 µM), 48.5%.
On to `Cc1c(O)/c(=C\O)c2nc3c(=O)ccc(C(=O)NCCN(C)C)c3[nH]c2c1=O`, for which the growth inhibition in assay [1] (setting [7]) was 29%; in assay [1] (setting [8]) it was 97% (active); in assay [1] (at 50.0 µM) it was 57.5%; in assay [2] (setting [7]), 14%; in assay [2] (setting [8]), 70% (active); in assay [2] (at 50.0 µM) it was 98.2% (active). The growth inhibition in assay [3] (setting [7]) is 33%; in assay [3] (setting [8]) it was 97% (active); in assay [3] (at 50.0 µM), 56%; in assay [4] (setting [7]), -10%; in assay [4] (setting [8]), 94% (active); in assay [4] (at 50.0 µM), 98.2% (active). For the same molecule, the growth inhibition was 19% in assay [5] (setting [7]); 96% (active) in assay [5] (setting [8]); 98.3% (active) in assay [5] (at 50.0 µM); 34% in assay [6] (setting [7]); 96% (active) in assay [6] (setting [8]); 45.1% in assay [6] (at 50.0 µM).
With `CC1(C)OC2COC3(CNO)OC(C)(C)OC3C2O1` (stereo not given), the growth inhibition in assay [1] (setting [7]) was 0%; in assay [1] (setting [8]) it was -4%; in assay [1] (at 50.0 µM) it was 22.5%; in assay [2] (setting [7]), -1%; in assay [2] (setting [8]) it was 1%; in assay [2] (at 50.0 µM), 32.6%. Moreover, the growth inhibition in assay [3] (setting [7]) was -7%; in assay [3] (setting [8]), -2%; in assay [3] (at 50.0 µM) it was 83.1% (active); in assay [4] (setting [7]), -5%; in assay [4] (setting [8]), 8%; in assay [4] (at 50.0 µM), 25.1%. Further, the growth inhibition in assay [5] (setting [7]) was 3%; in assay [5] (setting [8]), 5%; in assay [5] (at 50.0 µM), 63.9%; in assay [6] (setting [7]) it was -10%; in assay [6] (setting [8]), -2%; in assay [6] (at 50.0 µM), 69.7%.
As to `Oc1cccnc1CN1CCCCC1`, the growth inhibition in assay [1] (setting [7]) was -5%; in assay [1] (setting [8]), 19%; in assay [1] (at 50.0 µM) it was -11.7%; in assay [2] (setting [7]), 6%; in assay [2] (setting [8]), 22%; in assay [2] (at 50.0 µM), -3.1%. For the same molecule, the growth inhibition in assay [3] (setting [7]) is 7%; in assay [3] (setting [8]) it was 8%; in assay [3] (at 50.0 µM), -28.5%; in assay [4] (setting [7]), 14%; in assay [4] (setting [8]) it was 14%; in assay [4] (at 50.0 µM), 85.7% (active). For the same molecule, the growth inhibition was -21% in assay [5] (setting [7]); 7% in assay [5] (setting [8]); -10.8% in assay [5] (at 50.0 µM); 19% in assay [6] (setting [7]); 46% in assay [6] (setting [8]); -21.1% in assay [6] (at 50.0 µM).
Consider `CSC(=S)CC(O)[C@@H]1CC2c3ccccc3C1c1ccccc12` (stereo not given in full), for which the growth inhibition in assay [1] (setting [7]) is -5%; in assay [1] (setting [8]), 94% (active); in assay [1] (at 50.0 µM), 76.7% (active); in assay [2] (setting [7]) it was 1%; in assay [2] (setting [8]) it was 93% (active); in assay [2] (at 50.0 µM) it was 84.3% (active). Besides, the growth inhibition in assay [3] (setting [7]) is 1%; in assay [3] (setting [8]), 93% (active); in assay [3] (at 50.0 µM) it was 65.7%; in assay [4] (setting [7]), 2%; in assay [4] (setting [8]), 92% (active); in assay [4] (at 50.0 µM) it was 79.7% (active). The growth inhibition in assay [5] (setting [7]) is 17%; in assay [5] (setting [8]), 93% (active); in assay [5] (at 50.0 µM), 77% (active); in assay [6] (setting [7]) it was 5%; in assay [6] (setting [8]) it was 93% (active); in assay [6] (at 50.0 µM) it was 71.5% (active).
`CCCCCC(/C=N/NC(N)=S)C(O)(C(F)(F)F)C(F)(F)F` (stereo not given): the growth inhibition in assay [1] (setting [7]) was -21%; in assay [1] (setting [8]) it was 51%; in assay [1] (at 50.0 µM) it was 77.6% (active); in assay [2] (setting [7]) it was -17%; in assay [2] (setting [8]) it was 47%; in assay [2] (at 50.0 µM), 62.4%. For the same molecule, the growth inhibition in assay [3] (setting [7]) is -7%; in assay [3] (setting [8]) it was 28%; in assay [3] (at 50.0 µM), 73% (active); in assay [4] (setting [7]), -11%; in assay [4] (setting [8]), 77% (active); in assay [4] (at 50.0 µM), 61%. The growth inhibition in assay [5] (setting [7]) was -11%; in assay [5] (setting [8]) it was 77% (active); in assay [5] (at 50.0 µM), 35%; in assay [6] (setting [7]), -27%; in assay [6] (setting [8]), 78% (active); in assay [6] (at 50.0 µM), 67.9%.

The values are drawn from PubChem BioAssay (NCI).
